# Measurements from the supplement of paper PMC3616981.
# ± gives the standard deviation of the averaged measurements.
# Legend:
# [1] = compound: CC(C)c1cccc(C(C)C)c1N1C(=O)c2ccc(O)cc2C1=O; experiment: reporter fold induction vs vehicle; higher = higher reporter activity
# In short: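 Multiplexed cellular biosensor reporter system with cis response-element and trans nuclear-receptor transcription factor reporter constructs (48 cis, 25 trans) and homogeneous detection, tested in ToxCast Phase II at 8 concentrations (0.091–200 µM). Reporter activity is given as fold induction relative to vehicle control. Replicates were averaged where present.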
# [2] = compound: CC(C)c1cccc(C(C)C)c1N1C(=O)c2ccc(O)cc2C1=O; experiment: BioMAP readout fold decrease vs vehicle (vehicle/treated); higher = stronger decrease of the readout vs vehicle (values <1 mean increase)
# Method: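 BioSeek BioMAP human primary cell (co-)culture systems (3C, 4H, LPS, SAg, BE3C, CASM3C, hDFCGF, KF3CT) treated with 5HPP-33 at 1.48, 4.44, 13.3 and 40 µM. Read-outs are protein levels by ELISA, proliferation and SRB total protein. Duplicate rows per assay are averaged as replicates. Tested in ToxCast Phase II for this study; exposure time not stated.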
# 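Throughout, for BioMAP readout fold decrease vs vehicle (vehicle/treated): Co-cultures of keratinocytes, bronchial epithelial and smooth muscle cells, fibroblasts, HUVECs and PBMCs under stimuli like LPS, TNF-α, IFN-γ, IL-1β, TGF-β or EGF, SRB reflecting cytotoxicity.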
target,measurement,setting,value
M_61_CIS,reporter fold induction,[1]; 0.091 µM,0.997
same,reporter fold induction,[1]; 0.274 µM,0.997
same,reporter fold induction,[1]; 0.823 µM,1.01
same,reporter fold induction,[1]; 2.469 µM,0.995
same,reporter fold induction,[1]; 7.407 µM,1.02
same,reporter fold induction,[1]; 22.22 µM,1.02
same,reporter fold induction,[1]; 66.67 µM,0.98
same,reporter fold induction,[1]; 200 µM,1.09
hDFCGF_CollagenIII,BioMAP readout fold decrease,[2]; 1.48 µM,1.123 ± 0.0039
same,BioMAP readout fold decrease,[2]; 4.44 µM,1.19 ± 0.025
same,BioMAP readout fold decrease,[2]; 13.3 µM,1.04 ± 0.012
same,BioMAP readout fold decrease,[2]; 40 µM,1.49 ± 0.13
BE3C_IP10,BioMAP readout fold decrease,[2]; 1.48 µM,1.1 ± 0.12
same,BioMAP readout fold decrease,[2]; 4.44 µM,1.15 ± 0.0028
same,BioMAP readout fold decrease,[2]; 13.3 µM,1.65 ± 0.029
same,BioMAP readout fold decrease,[2]; 40 µM,3.38 ± 0.11
hDFCGF_Proliferation,BioMAP readout fold decrease,[2]; 1.48 µM,1.22 ± 0.13
same,BioMAP readout fold decrease,[2]; 4.44 µM,2.66 ± 0.091
same,BioMAP readout fold decrease,[2]; 13.3 µM,4.594 ± 0.011
same,BioMAP readout fold decrease,[2]; 40 µM,12.1 ± 0.038
KF3CT_MCP1,BioMAP readout fold decrease,[2]; 1.48 µM,1.03 ± 0.041
same,BioMAP readout fold decrease,[2]; 4.44 µM,0.926 ± 0.043
same,BioMAP readout fold decrease,[2]; 13.3 µM,0.7754 ± 0.0028
same,BioMAP readout fold decrease,[2]; 40 µM,1.14 ± 0.36
hDFCGF_IP10,BioMAP readout fold decrease,[2]; 1.48 µM,1.1 ± 0.1
same,BioMAP readout fold decrease,[2]; 4.44 µM,1.073 ± 0.0033
same,BioMAP readout fold decrease,[2]; 13.3 µM,1.33 ± 0.037
same,BioMAP readout fold decrease,[2]; 40 µM,5.47 ± 0.25
3C_SRB,BioMAP readout fold decrease,[2]; 1.48 µM,0.983 ± 0.018
same,BioMAP readout fold decrease,[2]; 4.44 µM,1.13 ± 0.012
same,BioMAP readout fold decrease,[2]; 13.3 µM,1.46 ± 0.018
same,BioMAP readout fold decrease,[2]; 40 µM,2.09 ± 0.16
hDFCGF_MCSF,BioMAP readout fold decrease,[2]; 1.48 µM,1.03 ± 0.01
same,BioMAP readout fold decrease,[2]; 4.44 µM,0.98 ± 0.05
same,BioMAP readout fold decrease,[2]; 13.3 µM,1.21 ± 0.024
same,BioMAP readout fold decrease,[2]; 40 µM,2.01 ± 0.16
LPS_TNFa,BioMAP readout fold decrease,[2]; 1.48 µM,0.955 ± 0.077
same,BioMAP readout fold decrease,[2]; 4.44 µM,0.923 ± 0.036
same,BioMAP readout fold decrease,[2]; 13.3 µM,1.26 ± 0.13
same,BioMAP readout fold decrease,[2]; 40 µM,1.56 ± 0.35
HIF1a_CIS,reporter fold induction,[1]; 0.091 µM,1.04
same,reporter fold induction,[1]; 0.274 µM,1.07
same,reporter fold induction,[1]; 0.823 µM,1.03
same,reporter fold induction,[1]; 2.469 µM,1.03
same,reporter fold induction,[1]; 7.407 µM,1.07
same,reporter fold induction,[1]; 22.22 µM,1.22
same,reporter fold induction,[1]; 66.67 µM,0.927
same,reporter fold induction,[1]; 200 µM,1.08
KF3CT_TGFb1,BioMAP readout fold decrease,[2]; 1.48 µM,1.03 ± 0.011
same,BioMAP readout fold decrease,[2]; 4.44 µM,1.044 ± 0.0031
same,BioMAP readout fold decrease,[2]; 13.3 µM,1.11 ± 0.021
same,BioMAP readout fold decrease,[2]; 40 µM,2.33 ± 0.15
BE3C_IL1a,BioMAP readout fold decrease,[2]; 1.48 µM,1.06 ± 0.13
same,BioMAP readout fold decrease,[2]; 4.44 µM,1.13 ± 0.015
same,BioMAP readout fold decrease,[2]; 13.3 µM,1.19 ± 0.015
same,BioMAP readout fold decrease,[2]; 40 µM,1.85 ± 0.082
3C_VCAM1,BioMAP readout fold decrease,[2]; 1.48 µM,1.05 ± 0.029
same,BioMAP readout fold decrease,[2]; 4.44 µM,1.15 ± 0.027
same,BioMAP readout fold decrease,[2]; 13.3 µM,1.33 ± 0.03
same,BioMAP readout fold decrease,[2]; 40 µM,2.03 ± 0.072
SAg_CD38,BioMAP readout fold decrease,[2]; 1.48 µM,1.01 ± 0.025
same,BioMAP readout fold decrease,[2]; 4.44 µM,1.34 ± 0.061
same,BioMAP readout fold decrease,[2]; 13.3 µM,2.26 ± 0.16
same,BioMAP readout fold decrease,[2]; 40 µM,5.07 ± 0.81
CASM3C_LDLR,BioMAP readout fold decrease,[2]; 1.48 µM,1.1 ± 0.017
same,BioMAP readout fold decrease,[2]; 4.44 µM,1.188 ± 0.002
same,BioMAP readout fold decrease,[2]; 13.3 µM,0.969 ± 0.038
same,BioMAP readout fold decrease,[2]; 40 µM,2.21 ± 0.034
LPS_PGE2,BioMAP readout fold decrease,[2]; 1.48 µM,0.966 ± 0.071
same,BioMAP readout fold decrease,[2]; 4.44 µM,0.863 ± 0.057
same,BioMAP readout fold decrease,[2]; 13.3 µM,0.841 ± 0.037
same,BioMAP readout fold decrease,[2]; 40 µM,0.776 ± 0.044
IR1_CIS,reporter fold induction,[1]; 0.091 µM,1.07
same,reporter fold induction,[1]; 0.274 µM,0.953
same,reporter fold induction,[1]; 0.823 µM,1.02
same,reporter fold induction,[1]; 2.469 µM,1.01
same,reporter fold induction,[1]; 7.407 µM,1.08
same,reporter fold induction,[1]; 22.22 µM,0.864
same,reporter fold induction,[1]; 66.67 µM,0.788
same,reporter fold induction,[1]; 200 µM,0.644
BE3C_uPA,BioMAP readout fold decrease,[2]; 1.48 µM,1.07 ± 0.019
same,BioMAP readout fold decrease,[2]; 4.44 µM,1.017 ± 0.0048
same,BioMAP readout fold decrease,[2]; 13.3 µM,1.027 ± 0.0098
same,BioMAP readout fold decrease,[2]; 40 µM,1.15 ± 0.042
M_32_CIS,reporter fold induction,[1]; 0.091 µM,1.02
same,reporter fold induction,[1]; 0.274 µM,0.981
same,reporter fold induction,[1]; 0.823 µM,1
same,reporter fold induction,[1]; 2.469 µM,1.02
same,reporter fold induction,[1]; 7.407 µM,0.972
same,reporter fold induction,[1]; 22.22 µM,0.978
same,reporter fold induction,[1]; 66.67 µM,1.12
same,reporter fold induction,[1]; 200 µM,1.02
BE3C_hLADR,BioMAP readout fold decrease,[2]; 1.48 µM,0.985 ± 0.037
same,BioMAP readout fold decrease,[2]; 4.44 µM,1.17 ± 0.015
same,BioMAP readout fold decrease,[2]; 13.3 µM,1.72 ± 0.043
same,BioMAP readout fold decrease,[2]; 40 µM,2.97 ± 0.053
3C_MCP1,BioMAP readout fold decrease,[2]; 1.48 µM,1.04 ± 0.015
same,BioMAP readout fold decrease,[2]; 4.44 µM,0.986 ± 0.0064
same,BioMAP readout fold decrease,[2]; 13.3 µM,0.8619 ± 0.0073
same,BioMAP readout fold decrease,[2]; 40 µM,0.919 ± 0.018
AR_TRANS,reporter fold induction,[1]; 0.091 µM,1.06
same,reporter fold induction,[1]; 0.274 µM,0.894
same,reporter fold induction,[1]; 0.823 µM,1.13
same,reporter fold induction,[1]; 2.469 µM,1.02
same,reporter fold induction,[1]; 7.407 µM,1.02
same,reporter fold induction,[1]; 22.22 µM,1.29
same,reporter fold induction,[1]; 66.67 µM,1.01
same,reporter fold induction,[1]; 200 µM,1.14
SAg_PBMCCytotoxicity,BioMAP readout fold decrease,[2]; 1.48 µM,0.998 ± 0.065
same,BioMAP readout fold decrease,[2]; 4.44 µM,1.01 ± 0.078
same,BioMAP readout fold decrease,[2]; 13.3 µM,0.879 ± 0.028
same,BioMAP readout fold decrease,[2]; 40 µM,0.894 ± 0.028
SAg_SRB,BioMAP readout fold decrease,[2]; 1.48 µM,0.9638 ± 0.0049
same,BioMAP readout fold decrease,[2]; 4.44 µM,1.1 ± 0.021
same,BioMAP readout fold decrease,[2]; 13.3 µM,1.299 ± 0.011
same,BioMAP readout fold decrease,[2]; 40 µM,1.9 ± 0.097
Pax6_CIS,reporter fold induction,[1]; 0.091 µM,1
same,reporter fold induction,[1]; 0.274 µM,1.01
same,reporter fold induction,[1]; 0.823 µM,1.02
same,reporter fold induction,[1]; 2.469 µM,1.1
same,reporter fold induction,[1]; 7.407 µM,0.964
same,reporter fold induction,[1]; 22.22 µM,1.1
same,reporter fold induction,[1]; 66.67 µM,1.49
same,reporter fold induction,[1]; 200 µM,2.44
BE3C_SRB,BioMAP readout fold decrease,[2]; 1.48 µM,0.9933 ± 0.0058
same,BioMAP readout fold decrease,[2]; 4.44 µM,0.9934 ± 0.0085
same,BioMAP readout fold decrease,[2]; 13.3 µM,1.0272 ± 0.001
same,BioMAP readout fold decrease,[2]; 40 µM,1.1579 ± 0.0011
hDFCGF_PAI1,BioMAP readout fold decrease,[2]; 1.48 µM,1.12 ± 0.14
same,BioMAP readout fold decrease,[2]; 4.44 µM,1.08 ± 0.056
same,BioMAP readout fold decrease,[2]; 13.3 µM,1.43 ± 0.031
same,BioMAP readout fold decrease,[2]; 40 µM,3.53 ± 0.21
LPS_TissueFactor,BioMAP readout fold decrease,[2]; 1.48 µM,0.905 ± 0.021
same,BioMAP readout fold decrease,[2]; 4.44 µM,0.9505 ± 0.0063
same,BioMAP readout fold decrease,[2]; 13.3 µM,1.04 ± 0.02
same,BioMAP readout fold decrease,[2]; 40 µM,1.21 ± 0.024
SAg_CD40,BioMAP readout fold decrease,[2]; 1.48 µM,1.164 ± 0.003
same,BioMAP readout fold decrease,[2]; 4.44 µM,1.39 ± 0.092
same,BioMAP readout fold decrease,[2]; 13.3 µM,1.94 ± 0.027
same,BioMAP readout fold decrease,[2]; 40 µM,5.89 ± 0.36
LXRb_TRANS,reporter fold induction,[1]; 0.091 µM,1.17
same,reporter fold induction,[1]; 0.274 µM,1.09
same,reporter fold induction,[1]; 0.823 µM,1
same,reporter fold induction,[1]; 2.469 µM,1.16
same,reporter fold induction,[1]; 7.407 µM,0.89
same,reporter fold induction,[1]; 22.22 µM,0.837
same,reporter fold induction,[1]; 66.67 µM,1.13
same,reporter fold induction,[1]; 200 µM,1.11
CASM3C_SRB,BioMAP readout fold decrease,[2]; 1.48 µM,1.022 ± 0.0094
same,BioMAP readout fold decrease,[2]; 4.44 µM,1.1 ± 0.012
same,BioMAP readout fold decrease,[2]; 13.3 µM,1.07 ± 0.023
same,BioMAP readout fold decrease,[2]; 40 µM,1.41 ± 0.047
KF3CT_SRB,BioMAP readout fold decrease,[2]; 1.48 µM,1.012 ± 0.0046
same,BioMAP readout fold decrease,[2]; 4.44 µM,1.011 ± 0.0045
same,BioMAP readout fold decrease,[2]; 13.3 µM,1.0454 ± 0.00028
same,BioMAP readout fold decrease,[2]; 40 µM,1.53 ± 0.21
